Measurements: ChEMBL document CHEMBL2218924, “A broad activity screen in support of a chemogenomic map for kinase signalling research and drug discovery” (Biochem J, 2013)

target: Tyrosine-protein kinase Fgr (Homo sapiens) (UniProt P09769); conditions: at 10 µM
Sequence (P09769 2-529 limits assumed): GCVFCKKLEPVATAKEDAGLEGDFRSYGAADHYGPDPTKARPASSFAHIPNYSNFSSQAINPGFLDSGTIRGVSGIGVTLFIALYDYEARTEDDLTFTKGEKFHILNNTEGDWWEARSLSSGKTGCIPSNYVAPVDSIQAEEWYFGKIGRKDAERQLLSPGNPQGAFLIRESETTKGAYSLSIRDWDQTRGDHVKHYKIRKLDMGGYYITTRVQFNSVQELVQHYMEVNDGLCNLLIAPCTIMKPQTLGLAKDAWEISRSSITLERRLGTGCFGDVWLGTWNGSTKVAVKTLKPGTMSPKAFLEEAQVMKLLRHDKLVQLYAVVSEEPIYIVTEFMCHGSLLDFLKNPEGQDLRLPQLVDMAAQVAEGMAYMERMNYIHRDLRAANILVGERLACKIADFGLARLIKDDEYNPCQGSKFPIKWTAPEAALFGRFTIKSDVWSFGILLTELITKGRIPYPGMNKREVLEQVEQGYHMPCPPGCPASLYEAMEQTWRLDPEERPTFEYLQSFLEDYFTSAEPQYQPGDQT

| Compound | residual activity |
| --- | --- |
| CC(=O)O/N=C1\C(=C2\C(=O)Nc3cc(Br)ccc32)Nc2ccccc21 | -1% |
| Oc1n[nH]c2nnc(-c3c(-c4ccccc4)nn4ccccc34)cc12 | 95% |
| Cn1cnc2cc3c(Nc4cccc(Br)c4)ncnc3cc21 | 35% |
| O=C(O)c1ccc2c3c1cccc3c(=O)n1c3ccccc3nc21 | 87% |
| Nc1nc(Nc2ccc(S(N)(=O)=O)cc2)nn1C(=S)Nc1c(F)cccc1F | 1% |
| CCC(=O)Nc1ccc2ncnc(Nc3cccc(Br)c3)c2c1 | 76% |
| CO[C@H]1C[C@@H]2CC[C@@H](C)[C@@](O)(O2)C(=O)C(=O)N2CCCC[C@H]2C(=O)O[C@H]([C@H](C)C[C@@H]2CC[C@@H](O)[C@H](OC)C2)CC(=O)[C@H](C)/C=C(\C)[C@@H](O)[C@@H](OC)C(=O)[C@H](C)C[C@H](C)/C=C/C=C/C=C/1C | 99% |
| O=C1NC(=O)/C(=C/c2ccc3c(c2)OC(F)(F)O3)S1 | 101% |
| O=C1Nc2ccccc2/C1=C1/Nc2ccccc2/C1=N\OCCC(O)CO (stereo not given) | 3% |
| O=c1c2ccccc2[nH]c(=S)n1CCN1CCC(=C(c2ccc(F)cc2)c2ccc(F)cc2)CC1 | 91% |
| CC(C)n1cnc2c(NCc3ccccc3)nc(NCCCO)nc21 | 103% |
| Cc1nc2cc3nc(-c4cccs4)cnc3cc2n1C | 69% |
| COc1cc2ncnc(Nc3ccc(O)c(Br)c3)c2cc1OC | 6% |
| CCOc1cc2ncnc(Nc3cccc(Br)c3)c2cc1OCC | 10% |
| Cn1cc(/C=C2\C(=O)Nc3ccc(S(N)(=O)=O)cc32)c2ccccc21 | 10% |
| COc1ccc(CNc2nc(N(CCO)CCO)nc3c2ncn3C(C)C)cc1 | 85% |
| O=c1cc(-c2cccc3c2Sc2ccccc2S3)oc(N2CCOCC2)c1 | 93% |
| O=C(Nc1cccc(Nc2nccc(Nc3cccc(C(F)(F)F)c3)n2)c1)C1CC1 | 67% |

| Compound | residual activity |
| --- | --- |
| CCN(CC)CCCCN1c2ccccc2Oc2ccc(Cl)cc21 | 95% |
| Nc1cccc(-c2cc3c(Oc4cccc(O)c4)ncnc3[nH]2)c1 | 2% |
| COc1ccc(OC)c2c(=S)c3ccccc3[nH]c12 | 99% |
| COc1cccc(-c2cc(=O)c3ccccc3o2)c1N | 100% |
| CNc1cc2c(Nc3cccc(Br)c3)ncnc2cn1 | 60% |
| CC(C)n1cnc2/c(=N/c3cccc(Cl)c3)nc(NCCO)[nH]c21 | 12% |
| CN(C)c1ccc(/C=C2\C(=O)Nc3ccccc32)cc1 | 44% |
| N#C/C(=C(\N)Sc1ccc(N)cc1)c1ccccc1C(F)(F)F | 73% |
| O=C1Nc2cc(Br)ccc2/C1=C1/Nc2ccccc2/C1=N\O | 2% |
| Ic1cccc(CSc2nnc(-c3ccncc3)o2)c1 | 81% |
| O=C1NC(=O)c2cc(Nc3ccc(F)cc3)c(Nc3ccc(F)cc3)cc21 | 44% |
| O=C1c2ccccc2-[n+]2ccc3c([nH]c4ccccc43)c21 | 85% |
| COc1ccc(S(=O)(=O)N(CCO)c2ccccc2CN(C)C/C=C/c2ccc(Cl)cc2)cc1 | 80% |
| O=C1NC(=O)/C(=C\c2ccc3nccnc3c2)S1 | 89% |
| Oc1ccc(Nc2nc(-c3ccc(Cl)cc3)cs2)cc1 | 93% |
| O=C1NC(=O)c2c1c1c3ccccc3[nH]c1c1[nH]c3cc(Br)ccc3c21 | 91% |
| Oc1c2ccccc2c2c3c(cccc13)N=N2 | 38% |

target: Vascular endothelial growth factor receptor 1 (Homo sapiens) (UniProt P17948); conditions: at 1 µM
Sequence (P17948 whole entry): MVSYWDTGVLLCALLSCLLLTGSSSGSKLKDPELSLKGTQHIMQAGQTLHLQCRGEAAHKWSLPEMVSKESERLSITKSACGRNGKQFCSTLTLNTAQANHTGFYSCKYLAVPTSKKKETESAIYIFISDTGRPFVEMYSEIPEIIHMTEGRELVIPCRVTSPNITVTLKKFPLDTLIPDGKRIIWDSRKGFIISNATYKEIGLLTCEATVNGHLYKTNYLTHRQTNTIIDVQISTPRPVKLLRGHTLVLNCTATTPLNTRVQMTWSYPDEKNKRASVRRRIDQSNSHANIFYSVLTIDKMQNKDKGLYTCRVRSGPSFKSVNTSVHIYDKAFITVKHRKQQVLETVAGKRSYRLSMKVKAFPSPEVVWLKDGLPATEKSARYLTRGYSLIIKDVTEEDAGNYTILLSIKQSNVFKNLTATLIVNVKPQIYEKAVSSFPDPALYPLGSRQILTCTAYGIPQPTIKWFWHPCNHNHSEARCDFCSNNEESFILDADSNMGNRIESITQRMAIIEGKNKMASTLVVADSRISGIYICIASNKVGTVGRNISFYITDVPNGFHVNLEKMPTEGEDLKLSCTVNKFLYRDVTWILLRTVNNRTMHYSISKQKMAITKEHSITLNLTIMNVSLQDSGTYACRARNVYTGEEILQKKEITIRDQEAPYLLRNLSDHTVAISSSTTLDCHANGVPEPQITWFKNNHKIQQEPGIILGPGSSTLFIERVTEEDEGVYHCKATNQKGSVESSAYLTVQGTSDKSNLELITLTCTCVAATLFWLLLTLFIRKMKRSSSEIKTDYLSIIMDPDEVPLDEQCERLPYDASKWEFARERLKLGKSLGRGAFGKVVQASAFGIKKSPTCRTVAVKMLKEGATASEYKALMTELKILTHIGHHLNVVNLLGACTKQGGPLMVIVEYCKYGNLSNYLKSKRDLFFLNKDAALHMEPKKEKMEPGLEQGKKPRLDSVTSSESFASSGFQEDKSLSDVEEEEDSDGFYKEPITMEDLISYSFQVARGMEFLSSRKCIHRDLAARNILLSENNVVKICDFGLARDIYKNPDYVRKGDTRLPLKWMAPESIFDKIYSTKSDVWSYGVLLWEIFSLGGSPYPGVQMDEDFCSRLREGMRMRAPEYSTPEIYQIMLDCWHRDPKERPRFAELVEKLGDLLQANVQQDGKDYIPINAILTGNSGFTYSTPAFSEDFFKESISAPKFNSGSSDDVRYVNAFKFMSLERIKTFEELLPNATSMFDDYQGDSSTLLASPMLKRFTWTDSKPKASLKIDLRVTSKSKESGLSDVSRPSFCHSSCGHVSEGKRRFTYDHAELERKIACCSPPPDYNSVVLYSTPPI

| Compound | residual activity |
| --- | --- |
| CC(=O)O/N=C1\C(=C2\C(=O)Nc3cc(Br)ccc32)Nc2ccccc21 | 24% |
| Oc1n[nH]c2nnc(-c3c(-c4ccccc4)nn4ccccc34)cc12 | 86% |
| Cn1cnc2cc3c(Nc4cccc(Br)c4)ncnc3cc21 | 43% |
| O=C(O)c1ccc2c3c1cccc3c(=O)n1c3ccccc3nc21 | 92% |
| Nc1nc(Nc2ccc(S(N)(=O)=O)cc2)nn1C(=S)Nc1c(F)cccc1F | 0% |
| CCC(=O)Nc1ccc2ncnc(Nc3cccc(Br)c3)c2c1 | 86% |
| CO[C@H]1C[C@@H]2CC[C@@H](C)[C@@](O)(O2)C(=O)C(=O)N2CCCC[C@H]2C(=O)O[C@H]([C@H](C)C[C@@H]2CC[C@@H](O)[C@H](OC)C2)CC(=O)[C@H](C)/C=C(\C)[C@@H](O)[C@@H](OC)C(=O)[C@H](C)C[C@H](C)/C=C/C=C/C=C/1C | 88% |
| O=C1NC(=O)/C(=C/c2ccc3c(c2)OC(F)(F)O3)S1 | 92% |
| O=C1Nc2ccccc2/C1=C1/Nc2ccccc2/C1=N\OCCC(O)CO (stereo not given) | 1% |
| O=c1c2ccccc2[nH]c(=S)n1CCN1CCC(=C(c2ccc(F)cc2)c2ccc(F)cc2)CC1 | 97% |
| CC(C)n1cnc2c(NCc3ccccc3)nc(NCCCO)nc21 | 94% |
| Cc1nc2cc3nc(-c4cccs4)cnc3cc2n1C | 40% |
| COc1cc2ncnc(Nc3ccc(O)c(Br)c3)c2cc1OC | 29% |
| CCOc1cc2ncnc(Nc3cccc(Br)c3)c2cc1OCC | 54% |
| Cn1cc(/C=C2\C(=O)Nc3ccc(S(N)(=O)=O)cc32)c2ccccc21 | 22% |
| COc1ccc(CNc2nc(N(CCO)CCO)nc3c2ncn3C(C)C)cc1 | 88% |
| O=c1cc(-c2cccc3c2Sc2ccccc2S3)oc(N2CCOCC2)c1 | 95% |
| O=C(Nc1cccc(Nc2nccc(Nc3cccc(C(F)(F)F)c3)n2)c1)C1CC1 | 59% |

| Compound | residual activity |
| --- | --- |
| CCN(CC)CCCCN1c2ccccc2Oc2ccc(Cl)cc21 | 115% |
| Nc1cccc(-c2cc3c(Oc4cccc(O)c4)ncnc3[nH]2)c1 | 0% |
| COc1ccc(OC)c2c(=S)c3ccccc3[nH]c12 | 90% |
| COc1cccc(-c2cc(=O)c3ccccc3o2)c1N | 101% |
| CNc1cc2c(Nc3cccc(Br)c3)ncnc2cn1 | 87% |
| CC(C)n1cnc2/c(=N/c3cccc(Cl)c3)nc(NCCO)[nH]c21 | 68% |
| CN(C)c1ccc(/C=C2\C(=O)Nc3ccccc32)cc1 | 14% |
| N#C/C(=C(\N)Sc1ccc(N)cc1)c1ccccc1C(F)(F)F | 83% |
| O=C1Nc2cc(Br)ccc2/C1=C1/Nc2ccccc2/C1=N\O | -1% |
| Ic1cccc(CSc2nnc(-c3ccncc3)o2)c1 | 26% |
| O=C1NC(=O)c2cc(Nc3ccc(F)cc3)c(Nc3ccc(F)cc3)cc21 | 77% |
| O=C1c2ccccc2-[n+]2ccc3c([nH]c4ccccc43)c21 | 79% |
| COc1ccc(S(=O)(=O)N(CCO)c2ccccc2CN(C)C/C=C/c2ccc(Cl)cc2)cc1 | 100% |
| O=C1NC(=O)/C(=C\c2ccc3nccnc3c2)S1 | 88% |
| Oc1ccc(Nc2nc(-c3ccc(Cl)cc3)cs2)cc1 | 99% |
| O=C1NC(=O)c2c1c1c3ccccc3[nH]c1c1[nH]c3cc(Br)ccc3c21 | 30% |
| Oc1c2ccccc2c2c3c(cccc13)N=N2 | 26% |
